Measurements as given in PubChem BioAssay AID1053 (University of Pittsburgh Molecular Library Screening Center, 2008).
Several values for one entry are separate records, joined by “and”; a condition that tells them apart may be missing. Equal values may be shown once. Activity calls are given as the source filed them. How the calls were made is not given here.

target: Serine/threonine-protein kinase PLK1 (Homo sapiens) (UniProt P53350); assay: Plk1 polo box domain binding inhibitors, SAR follow-up, biochemical, fluorescence polarization, purchased analogs (AID 1053); settings: Plk1 PBD fluorescence polarization peptide binding; at 20 µM; stronger effect = higher value
Sequence (P53350 whole entry, looked up, the tested form may be a part): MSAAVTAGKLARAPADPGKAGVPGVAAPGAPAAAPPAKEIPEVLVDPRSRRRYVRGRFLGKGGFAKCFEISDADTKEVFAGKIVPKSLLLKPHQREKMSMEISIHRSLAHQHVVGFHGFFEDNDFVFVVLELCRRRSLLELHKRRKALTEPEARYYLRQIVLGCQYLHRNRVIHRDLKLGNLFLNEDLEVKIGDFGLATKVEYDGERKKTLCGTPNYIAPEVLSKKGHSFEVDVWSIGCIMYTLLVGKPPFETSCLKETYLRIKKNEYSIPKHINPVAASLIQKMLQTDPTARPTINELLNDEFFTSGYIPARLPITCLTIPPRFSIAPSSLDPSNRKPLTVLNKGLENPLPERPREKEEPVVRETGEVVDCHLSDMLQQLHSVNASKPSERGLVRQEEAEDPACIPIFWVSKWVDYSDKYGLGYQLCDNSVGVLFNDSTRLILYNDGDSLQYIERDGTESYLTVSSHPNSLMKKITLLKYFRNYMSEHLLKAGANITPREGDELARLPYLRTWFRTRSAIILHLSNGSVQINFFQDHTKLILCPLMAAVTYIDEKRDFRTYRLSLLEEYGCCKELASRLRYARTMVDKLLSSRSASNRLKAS

inhibition, inactive:
COc1ccc(N(CN2C(=O)c3ccccc3C2=O)C(=O)C(F)(F)F)cc1 -44.5%
CCOC(=O)c1ccc(NC(=O)C2C3CCC(C3)C2C(=O)O)cc1 (configuration not stated) -61.5%
O=c1[nH]c(=O)c2nc(-c3ccc(Cl)cc3)cnc2[nH]1 -45.5%
CC1CN(c2cc3nccnc3cc2F)CC(C)O1 (configuration not stated) -46.8%
Cn1c(=O)[nH]c2nnc(-c3ccc(F)cc3)nc2c1=O -42.3%
CCCCCOC(=O)c1ccc(NC(=O)c2ccc([N+](=O)[O-])cc2)cc1 28.2%
CC(=O)c1ccc(N(CN2C(=O)c3ccc([N+](=O)[O-])cc3C2=O)C(C)=O)cc1 -32.8%
CCOC(=O)c1ccc(N=Cc2c(O)n(Cc3ccc4c(c3)OCO4)c(=O)[nH]c2=O)cc1 -19.4%
CC(=O)N(CN1C(=O)c2ccccc2C1=O)c1cc(C)ccc1C -34.4%
CCOC(=O)c1ccc(N=Cc2c(O)n(C3CCCCC3)c(=O)n(C3CCCCC3)c2=O)cc1 13.1%
CCCOC(=O)c1ccc(NC(=O)c2ccc(OC)c([N+](=O)[O-])c2)cc1 -17.9%
COc1ccccc1N(/N=C1\Sc2ccccc2C1=O)C(C)=O 6.58%
CC(=O)N(CN1C(=O)c2ccccc2C1=O)c1ccc(I)cc1 -50.3% and -70.1%
CCOC(=O)c1ccc(N=Cc2c(O)n(Cc3ccccc3Cl)c(=O)[nH]c2=O)cc1 -73.2%
COc1ccc(-c2nnc3[nH]c(=O)n(C)c(=O)c3n2)cc1OC -22.8% and -20.3%
CCCOC(=O)c1ccc(NC(=O)c2ccc(C)c(I)c2)cc1 -23.6%
Cc1cc(-n2c(C)cc(C=C3C(=O)NC(=O)NC3=O)c2C)ccc1I -48.2%
CC(=O)N(CN1C(=O)c2ccccc2C1=O)c1ccc(Br)cc1 -29.4%
O=C1NC(=O)C(=Cc2cc(Cl)c(OCc3ccc(C(=O)O)cc3)c(Cl)c2)C(=O)N1 -37.4%
COc1ccc(N(/C=C2\Sc3ccccc3C2=O)C(C)=O)cc1 -312%
Cn1c(=O)[nH]c(=O)c2nc(-c3ccccc3)c(-c3ccccc3)nc21 -33.3%
CCCCCCC(=O)N(CN1C(=O)c2ccccc2C1=O)c1ccccc1 -23.4%
CC(=O)N(CN1C(=O)c2ccc([N+](=O)[O-])cc2C1=O)c1ccc(Oc2ccccc2)cc1 -28.5%
COC(=O)c1ccc(NC(=O)c2cc(-c3ccc(C)o3)nc3ccccc23)cc1 25.4%
CC(=O)N(/N=C1\Sc2ccccc2C1=O)c1ccccc1C 17.5%
CCN(CC)CCOC(=O)c1ccc(N=Cc2c(O)n(C)c(=O)[nH]c2=O)cc1 -180%
CC(=O)N(/C=C1\Sc2ccccc2C1=O)c1ccc(I)cc1 -16.1%
CCOC(=O)c1ccc(NC(=O)c2ccc(NC(=O)CC)cc2)cc1 -9.03%
COC(=O)c1ccc(N(/N=C2\Sc3ccccc3C2=O)C(C)=O)cc1 -20.9%
COc1ccc(C(=O)COC(=O)c2ccc(NC(=O)c3ccccc3)cc2)cc1 40.3%
CCOC(=O)c1ccc(NC(=O)C2C3C=CC(C3)C2C(=O)O)cc1 (configuration not stated) -31.4%
CCOC(=O)N1CCN(c2cc3nccnc3cc2F)CC1 -52.1%
CC(=O)N(/C=C1\Sc2ccccc2C1=O)c1ccc(C)c(C)c1 -217%
CC(=O)Oc1ccccc1N(/C=C1\Sc2ccccc2C1=O)C(C)=O -254% and -278%
CCOc1ccc(-c2nc3c(=O)n(C)c(=O)nc-3n(C)n2)cc1OC 34.4%
CCCCOC(=O)c1ccc(NC(=O)c2cc(OCC)c(OCC)c(OCC)c2)cc1 -30.5%
CCn1nc(-c2ccccc2Br)nc2c(=O)n(C)c(=O)nc1-2 34.5%
